From PubChem
E coli Lon inh = E. coli protease La inhibition; purified E. coli Lon protease, fluorescence polarization; inhibition, % at 7.94 µM; actives 0.42% (n = 360,000); AID 602123; in the data active means inhibition above about 13%, passing the limit was not always enough;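 further: 0% = enzyme with probe and DMSO and 100% = no enzyme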
Target sequence (P0A9M0 whole entry, looked up): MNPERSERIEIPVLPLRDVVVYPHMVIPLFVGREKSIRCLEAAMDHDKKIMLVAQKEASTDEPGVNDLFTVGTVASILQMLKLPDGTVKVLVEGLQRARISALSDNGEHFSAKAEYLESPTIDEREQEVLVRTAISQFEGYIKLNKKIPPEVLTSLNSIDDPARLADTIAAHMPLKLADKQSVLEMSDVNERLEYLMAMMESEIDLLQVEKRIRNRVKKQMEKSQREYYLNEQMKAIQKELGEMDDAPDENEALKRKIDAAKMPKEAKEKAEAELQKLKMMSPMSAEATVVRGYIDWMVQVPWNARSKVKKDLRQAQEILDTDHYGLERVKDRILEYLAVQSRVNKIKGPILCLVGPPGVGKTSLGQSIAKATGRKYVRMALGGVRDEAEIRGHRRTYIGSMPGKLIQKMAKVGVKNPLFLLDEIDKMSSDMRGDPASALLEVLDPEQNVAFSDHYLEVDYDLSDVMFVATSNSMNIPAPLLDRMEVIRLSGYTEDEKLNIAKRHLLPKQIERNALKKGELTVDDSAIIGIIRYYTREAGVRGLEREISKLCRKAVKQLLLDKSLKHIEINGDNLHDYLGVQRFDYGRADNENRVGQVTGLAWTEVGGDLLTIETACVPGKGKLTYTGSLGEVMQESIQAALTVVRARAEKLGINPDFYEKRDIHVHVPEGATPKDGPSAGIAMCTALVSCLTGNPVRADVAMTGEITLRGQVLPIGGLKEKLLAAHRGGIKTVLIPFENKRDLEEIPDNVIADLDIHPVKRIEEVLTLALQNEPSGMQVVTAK
C-LANA FP = blocks KSHV LANA C-terminal domain binding to DNA | MBP-C-LANA/FAM-LBS DNA binding, fluorescence polarization | AID 504423 | inhibition, % at 9 µM | actives 0.078% (n = 340,000);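 active means highest replicate inhibition at or above 60% at 9 µM, even if other replicates fall short; inactive means all replicates below 60% inhibition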;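 further: 0% = neutral control wells and 100% = 4 µM acridine orange control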
Keap1 Nrf2 FP = Keap1-Nrf2 (human) interaction inhibition | inhibition, % at 9.4 µM | Keap1 Kelch-Nrf2 peptide fluorescence polarization, 1536-well | actives 0.15% (n = 340,000); in the data active means inhibition above about 12%; inconclusive means no clear call, values can overlap the other calls; inactive means below about 7.3%;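 further: human Keap1 Kelch domain with fluorescein labeled Nrf2 9mer peptide probe; 0% = neutral control wells and 100% = peptide positive control; higher means more block of Keap1 binding to Nrf2 peptide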
MEX-5 binding = C. elegans MEX-5 TCR-2 RNA binding activity; Q9XUB2; MEX-5/FITC-TCR2 RNA binding, fluorescence polarization; hits give low values; activity score (negative = inhibition of binding), % at 10 µM; actives 0.38% (n = 300,000); AID 1832;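 active means inhibition past about -25% in most replicates, and total fluorescence under double the plate's negative control median, limit read from the data; inconclusive means replicates evenly split on the limit, or fluorescence at least double controls; inactive means too little inhibition in most replicates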;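 further: 0% = DMSO and -100% = 5 µM competing unlabeled TCR2 RNA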
Bcl-xL primary = Bcl-xL (human) inhibition. GST-Bcl-xL / FITC-Bim BH3 peptide fluorescence polarization. inhibition, % at 10.9 µM. actives 0.7% (n = 320,000);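 active means inhibition above the mean of all tested compounds plus 3 SD, cutoff set per campaign, cut at about 30% in these data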;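 further: 0% = DMSO wells and 100% = unlabeled Bim-BH3 peptide competitor; inhibitors lower millipolarization by displacing the labeled peptide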
GLD-1 TGE inh = GLD-1-TGE RNA interaction inhibition (C. elegans). inhibition, % at 5.96 µM. Q17339. AID 2280. purified GLD-1 + fluorescein TGE RNA, fluorescence polarization. actives 0.44% (n = 320,000);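 active means percent inhibition above a per-plate cutoff, the plate mean of test compounds plus 3 SD, cut at about 30% in these data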;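 further: 0% = DMSO wells with GLD-1 and probe and 100% = wells lacking GLD-1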
Keap1 TSA = Keap1 (human) Kelch domain binding; AID 651823; shares compounds with Keap1 Nrf2 FP; max delta Tm, degrees C; actives 8% (n = 400); Keap1 Kelch thermal shift, delta Tm; hits give high values; in the data active means max delta Tm above about 0.48 degrees C
Dye-only ctr = dye artifact in Keap1 thermal shift counter-screen | 140 tested, under 10 active | Sypro Orange dye-only thermal melt, no protein, delta Tm; top dose 26 µM | delta Tm, degrees C (test concentration not listed) | shares compounds with Keap1 Nrf2 FP;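 active means at highest dose tested, delta Tm positive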
Starred values were filed as active, the others as inactive; i = inactive; ? = inconclusive; . = no result given. Hits are enriched below; roughly 1.2% of the tested compounds scored in any of these assays.

SMILES | E coli Lon inh | C-LANA FP | Keap1 Nrf2 FP | MEX-5 binding | Bcl-xL primary | GLD-1 TGE inh | Keap1 TSA | others
O=S(=O)(Nc1ncccn1)c1ccc(NC(=S)NCc2cccnc2)cc1 | -2 | 1 | 17* | 3 | -2 | -7 | -0.18
NS(=O)(=O)c1ccc(N=Nc2c[nH]c(=O)c(O)c2)cc1 | 23 | 68* | 34* | -89* | 130* | 39* | 0.54* | Dye-only ctr=-26
N=c1c(C(=O)NC2CCCC2)cc2c(=O)n3ccccc3nc2n1Cc1ccccc1 | -11 | 1 | ? | ? | 4 | 1 | 0.03
CCOc1ccc(S(=O)(=O)Nc2cccc(C(=O)NCCCn3ccnc3)c2)cc1 | 1 | 12 | 27* | . | -3 | 4 | 0.01
CC(C)(C)[C@H](NC(=O)c1ccc(N)c(Cl)c1)C(=O)N1CCC[C@H]1C(=O)N[C@H](C#N)CC(=O)O | 1 | . | . | . | . | . | .
Cc1ccc(N=Cc2sc(O)c3ccccc23)cc1 | -187 | -2 | -14 | -1 | -25 | -139 | .
COc1ccccc1Cn1c(=S)[nH]c2ccc(F)cc2c1=O | 7 | -1 | -1 | 0 | -2 | -4 | .
O=C(OCCN1C(=O)c2cccc3c(N4CCOCC4)ccc(c23)C1=O)c1ccc(Cl)cc1Cl | -50 | 63* | 43* | ? | 39* | 73* | -0.15 | Dye-only ctr=-4.9
O=c1[nH]c(/C=C/c2cccc3ccccc23)nc2ccccc12 | 1 | 35 | 17* | -50* | -6 | 9 | -0.02 | Dye-only ctr=-22
CSc1nsc2nc(=O)c(/C=C3\C=Nc4ccccc43)c(N)n12 | -14 | 24 | 14* | ? | 6 | -13 | 0.74*
CCOc1ccc(C(=O)COC(=O)c2nn(CC)c(=O)c3ccccc23)cc1 | -5 | 11 | 21* | . | -7 | 8 | -0.09
Cn1c(-c2c(N)n(CCCc3ccccc3)c3nc4ccccc4nc23)nc2ccccc21 | -37 | 0 | -2 | 1 | . | . | .
Cc1ccc(C)c(S(=O)(=O)Nc2ccc(O)c3ccccc23)c1 | 1 | -2 | 4 | -2 | 9 | 6 | .
Cc1csc(NC(=O)CN(C)S(=O)(=O)c2cccc3cccnc23)n1 | -5 | -1 | 6 | -2 | 6 | -3 | .
Cc1ccc(NC(=S)NCc2ccc(F)cc2)c(C)c1 | -4 | 28 | 22* | 0 | 7 | -2 | -0.16 | Dye-only ctr=-24
Cc1ccc(S(=O)(=O)Nc2ccc(O)c3ccccc23)c(C)c1 | 7 | 1 | 12* | 1 | . | . | 1.2*
Cc1ccc(C(=O)NNC(=O)c2n[nH]c(=O)c3ccccc23)cc1C | 6 | 15 | 33* | . | -16 | -1 | -0.04
O=C(c1ccc(Br)c(S(=O)(=O)N2CCCCC2)c1)N1CCCCC1 | -4 | -1 | 6 | 2 | 0 | -3 | .
COc1ccc(-c2nc(CS(=O)CC(=O)NC3CCCC3)c(C)o2)cc1 (stereo not given) | 1 | 0 | -2 | -2 | 2 | 7 | .
Cc1cc(C)cc(NC(=O)Cc2ccc(S(=O)(=O)N3CCCC3)s2)c1 | -5 | 1 | -4 | . | -5 | 1 | .
S=C1SCN(CC2CC2)CN1CC1CC1 | 3 | 33 | 33* | 0 | 5 | 3 | -0.15
Cc1sc2ccccc2[n+]1CC(=O)c1ccccc1 | -5 | 11 | 22* | 1 | 13 | -7 | -0.12
CC1CCC(C(C)C)C2=C1C(C#N)(C#N)C(C#N)(C#N)C(c1ccccc1)N2 (stereo not given) | 0 | 3 | -5 | . | 16 | 21 | .
CCCNC(=O)c1cc(S(=O)(=O)N2CCCCC2)ccc1N1CCOCC1 | -10 | -2 | 1 | 3 | 6 | 2 | .
COc1ccc2cc(C(c3nnnn3C(C)(C)C)N3CCc4ccccc4C3)c(=O)[nH]c2c1 (stereo not given) | . | . | . | . | 11 | 7 | .
COc1cc(/C=C/C(=O)OCC(=O)c2ccc3c(c2)NC(=O)CO3)ccc1OC(F)F | -6 | 11 | 21* | . | -13 | -2 | -0.12 | Dye-only ctr=-26
CCOC(=O)C(C)(C)N(Cc1ccccc1C)S(=O)(=O)c1ccc(Cl)c([N+](=O)[O-])c1 | 2 | 0 | 27* | 2 | 6 | 1 | -0.13 | Dye-only ctr=-27
